PubChem BioAssay AID2216 (Broad Institute, 2009)
The campaign covered roughly 300,000 compounds. About 3,300 (1.1%) were called active. Inconclusive results (about 6%) are left out. Shown is part of a subset that was picked to be rich in actives. Unmarked numbers belong to inactive results.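 Rule for the calls: active = more than half of the replicate wells show a fall in the fluorescence ratio signal beyond about 16% (limit read from the data, passing the limit was not always enough); inconclusive = exactly half of the replicate wells pass the set limit; inactive = fewer than half of replicates pass the limit.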

test system: Ran GTPase (GTP-bound) - importin-beta complex; assay: disruptors of Ran-importin-beta complex formation – biochemical, FRET, CFP-Ran, YFP-importin-beta, homogeneous, primary screen (AID 2216); conditions: cell-free CFP-Ran/YFP-importin-beta FRET ratio; stronger effect = higher value; concentration not given here;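 note: 0% = DMSO wells and 100% = Ran loaded with GDP instead of GTP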

| Compound | inhibition |
| --- | --- |
| O=C(Nc1ccc(Cl)cc1)N1CCc2[nH]c3ccccc3c2C1 | 29.2% (active) |
| COC(=O)Cc1cc(=O)n(-c2nc3ccccc3s2)[nH]1 | 18.9% (active) |
| Clc1cccc(Cl)c1OCCOCCNCc1ccccc1 | 0.589% |
| Cc1ccc(NC(=O)CSCC(=O)Nc2sccc2C#N)cc1 | -2.13% |
| Cc1ccc(C(=O)CN2C(=O)NC3(CCc4ccccc43)C2=O)c(C)c1 (centres undefined) | -0.128% |
| COC(=O)NNC1=CC(=O)CC(C)(C)C1 | 2.34% |
| CCOC(=O)N1CCN(Cc2nnc(-c3ccccc3Cl)o2)CC1 | -2.66% |
| Cc1cc(C)c2nc(SCCC#N)nc(C)c2c1 | 4.53% |
| CCOCCCNc1c(CC)c(C)c(C#N)c2nc3ccccc3n12 | 10.7% |
| CCN1CC=C2C(C#N)=C(N)C(C#N)(C#N)[C@H](c3ccoc3)[C@H]2C1 | 47.8% (active) |
| COc1cccc(COC(=O)C2CCN(S(=O)(=O)c3ccc(Cl)cc3)CC2)c1OC | 3.92% |
| Nc1c(C(=O)Nc2ccc3c(c2)OCCO3)nnn1Cc1ccccc1 | -8.94% |
| CCOc1ccc(NS(=O)(=O)c2ccc(C(=O)NCC(c3ccccc3OC)N3CCCC3)cc2)cc1 (centres undefined) | -3.36% |
| COC(=O)c1ccc(C(=O)Nc2cc(Cl)ccc2Cl)cc1NC(=O)c1ccccc1C | 2.78% |
| CCN(CC)C(=O)c1sc(NC(=O)c2ccco2)c(C#N)c1C | 5.09% |
| O=C(NCc1ccc(Cl)cc1)C(=O)NCC1CCCN1S(=O)(=O)c1cccs1 (centres undefined) | -0.323% |
| CCN1C(=O)[C@H]2[C@@H](c3ccc(SC4CCCCC4)c(OC)c3)N[C@@](Cc3ccccc3)(C(=O)OC)[C@H]2C1=O | -1.26% |
| CCOC(=O)c1c(C)oc2cc(Sc3ccccc3)c(O)c(O)c12 | -4.55% |
| COc1cc(/C=N\Nc2ccc([N+](=O)[O-])cn2)ccc1OCC(=O)O | 69.7% (active) |
| COc1ccc(C(C#N)(CC(=O)O)c2cnccn2)cc1OC (centres undefined) | 5.73% |
| Cc1cccc(NC(=O)c2cccc(S(=O)(=O)N3CCCC3)c2)n1 | 1.93% |
| Cc1cc(=O)[nH]c(SCc2ccc(Cl)cc2)n1 | 2.35% |
| Brc1cnc2ccccc2c1N1CCCCC1 | -1.98% |
| COc1cccc(/C=C2\C=C(c3ccc(C)cc3)OC2=O)c1OC(C)=O | 20.6% (active) |

| Compound | inhibition |
| --- | --- |
| Cc1cccc2cc(C#N)c(N3CCCC3)nc12 | 39.6% (active) |
| O=C1c2ccccc2S(=O)(=O)N1CC(O)Cn1c2ccccc2c2ccccc21 (centres undefined) | 3.48% |
| CCOc1ccccc1NC(=O)c1cccnc1 | -0.62% |
| CC(=O)c1cc(C#N)c(N2CC(C)OC(C)C2)nc1C (centres undefined) | 25.3% (active) |
| CCCc1cc(=O)oc2c(C)c(OCC(=O)NCc3ccccn3)ccc12 | 0.0468% |
| CCCOc1ccc(Cl)cc1Nc1nc(NCCO)nc(N2CCCC2)n1 | -4.43% |
| CC1(C)CC(=O)NC=C(c2ccccc2)C1 | 25.4% (active) |
| N#C/C(=C\c1ccc(-c2cccc([N+](=O)[O-])c2)o1)C(=O)NCCN1CCOCC1 | 2.98% |
| CCOC(=O)NC(=O)/C(C#N)=C\c1ccccc1 | 5.82% |
| CC(C)(C)Oc1ccccc1Nc1nc(NCCO)nc(N2CCCC2)n1 | -2.11% |
| CC(C)c1ccc(S(=O)(=O)N2CCN(C(=O)CN3C(=O)NC(C)(c4ccccc4)C3=O)CC2)cc1 (centres undefined) | 0.837% |
| Cc1ccc(-n2c(SCC(=O)N3CCC(C(=O)O)CC3)nc3ccccc3c2=O)cc1C | -0.912% |
| O=C1CN(C(=O)COc2c(Cl)cccc2Cl)c2ccccc2N1 | 0.217% |
| COc1ccccc1C(=O)NCCC(=O)NN1C(=O)NC2(CCCCC2)C1=O | -3.94% |
| COc1ccc2c(c1)CCc1cn3ncc(C#N)c3nc1-2 | 10.6% |
| O=C(NCc1ccc2c(c1)OCO2)c1c(O)nc2sccn2c1=O | -0.147% |
| CCc1noc(C)c1C(=O)NNC(=O)c1ccc(F)cc1 | 3.18% |
| O=C(/C=C/c1ccc([N+](=O)[O-])o1)NNC(=O)c1ccc(F)cc1 | -0.948% |
| CC1Cc2cc(/C(O)=C3\C(=O)C(=O)N(CCN4CCOCC4)C3c3ccccc3F)ccc2O1 (centres undefined) | 1.9% |
| O=C(NCc1ccco1)c1cccn2c(=O)c3c4c(sc3nc12)CCCC4 | -9.38% |
| COc1ccc(S(=O)(=O)NCCCc2ccccc2)cc1 | -4.52% |
| O=C(N/N=C/c1ccccn1)c1ccc(S(=O)(=O)N2CCCCCC2)cc1 | 3.77% |
| Cc1ccc2[nH]c3c(c2c1)CN(C(=O)CN1CCN(c2ccccc2)CC1)CC3 | -23.4% |
| CCCn1nc(NC(=O)C(C)C)c2cc3cc(OC)ccc3nc21 | 57.9% (active) |

| Compound | inhibition |
| --- | --- |
| Cc1ccc2nnn(Cc3cccc(C(C)(C)C)c3O)c2c1 | 9.31% |
| CCOc1ccc(N=Cc2c(O)n(-c3cccc(C)n3)c(=O)c3ccccc23)cc1 | 22.9% (active) |
| COC(=O)C1=CN(Cc2ccc(OC)c(OC)c2)C=C(C(=O)OC)C1c1cccs1 | -0.0693% |
| CSc1sc(C)cc1C1C(C#N)=C(N)N(c2cccnc2)C2=C1C(=O)CCC2 (centres undefined) | 18.2% (active) |
| Cc1ccccc1-c1nc(C#N)c(NCc2ccco2)o1 | -0.838% |
| CCOC(=O)c1cc2occc2n1CC(=O)N1CCN(C(=O)c2ccco2)CC1 | -1.58% |
| CCOC(=O)c1cc2c(=O)n3ccccc3nc2n(CC(C)C)c1=NC(=O)c1c(-c2c(F)cccc2Cl)noc1C | 94.5% (active) |
| Cc1ccn2c(=O)nc(SCC(=O)NCc3ccc4c(c3)OCO4)nc2c1 | -2.18% |
| CC(C)Nc1nnc(SC(C)C(=O)N(C)C2CCCCC2)s1 (centres undefined) | 2.7% |
| CCCCn1c(N)c(N(CC(C)C)C(=O)c2cccc(S(=O)(=O)N3CCN(C(C)=O)CC3)c2)c(=O)[nH]c1=O | 6.15% |
| CCCCN1C(N)=NC[C@@H]1CC1CCCCC1 | 0.418% |
| Cc1cccn2c(=O)c(/C=C(\C#N)C(N)=O)c(N3CCCCCC3)nc12 | -1.31% |
| CCOC(=O)c1cc(C#N)c(N2CCCCC2)nc1-c1ccccc1 | -3.84% |
| CCS(=O)(=O)Nc1cc(C(=O)OC)ccc1C(=O)OC | 4.57% |
| CCC(C(=O)N1CCOCC1)n1c(C(=O)OC)cc2occc21 (centres undefined) | -3.41% |
| CCN(CC)CCn1c(N)c(S(=O)(=O)c2ccccc2)c2nc3ccccc3nc21 | 0.032% |
| O=C(CCCCO)c1ccc(O)c(Cl)c1 | -9.87% |
| CC(OC(=O)CNC(=O)c1cccc(F)c1)C(=O)NC1CCCCC1C (centres undefined) | 18.8% (active) |
| COc1ccc(Cl)cc1NC(=O)CN(C)C(=O)c1cc(-c2cccs2)nn1-c1ccccc1 | 0.469% |
| COc1ccc(C2C(C#N)=C(N)N(c3ncn[nH]3)C3=C2C(=O)CCC3)cc1 (centres undefined) | 2.61% |
| COCc1ccc(C(=O)N2CCc3c([nH]c4ccccc34)C2c2ccccn2)s1 (centres undefined) | 0.202% |
| COc1ccc(C(=O)N/N=c2\oc3ccccc3cc2C(N)=O)cc1 | 4.55% |
| CCCC[C@@H]1CN=C(N)N1CCCC | 5.62% |
| CN(C)C(CNC(=O)c1cccc(S(=O)(=O)Nc2ccc(Br)cc2)c1)c1ccco1 (centres undefined) | -0.145% |

| Compound | inhibition |
| --- | --- |
| CCC1Nc2ncnc(N3CCN(c4ccccc4)CC3)c2N(Cc2ccc(Cl)cc2)C1=O (centres undefined) | 3.14% |
| CCOC(=O)c1c(-c2ccccc2)oc2ccc(OCC(N)=O)cc12 | 0.113% |
| CC(=O)Nc1ccc(NC(=O)CS(=O)(=O)c2cn(CC(=O)N3CCCCC3)c3ccccc23)cc1 | -0.901% |
| COC(=O)c1ccc(C(=O)OC)c(NC(=S)N2CCN(c3cc(Cl)ccc3C)CC2)c1 | 6.93% |
| Cc1cccc(Nc2nc(NCCO)nc(N3CCCC3)n2)c1 | -0.666% |
| COc1ccc(S(=O)(=O)N2CCCCC2)cc1NC(=O)c1cc([N+](=O)[O-])ccc1N1CCOCC1 | 8.1% |
| CC(OC(=O)c1ccc(-n2cnnn2)cc1)C(=O)NCc1ccccc1 (centres undefined) | 3.57% |
| O=C1C(=O)N(CCN2CCOCC2)C(c2ccccn2)/C1=C(/O)c1ccc(Cl)cc1 (centres undefined) | 20.4% (active) |
| CC(C)(C)OC(=O)c1c(N)n(CCCN2CCCC2=O)c2nc3ccccc3nc12 | 41.8% (active) |
| Cc1ccc(C)c(-c2nnc(NC(=O)CS(=O)(=O)c3ccccc3)o2)c1 | -0.829% |
| COc1ccc(C2CC(c3cccs3)=NN2C(=O)CSc2nncs2)cc1OC (centres undefined) | -2.68% |
| Cc1ccc(-c2cc(=O)[nH]c(NCc3ccccc3)n2)cc1 | 4.99% |
| CCN(CC)c1ccc2cc(C(N)=O)/c(=N\NC(=O)c3ccncc3)oc2c1 | 135% (active) |
| O=C(Cc1nc2ccccc2[nH]c1=O)c1ccc(Cl)cc1 | 39% (active) |
| CC(C)(C)OC(=O)NNc1c2ccccc2nc2ccccc12 | 45.2% (active) |
| COc1ccc(/C=C(\C#N)C(=O)OCC(=O)N(C)C2CCS(=O)(=O)C2)cc1 (centres undefined) | 1.11% |
| Cc1csc(NC(=O)CSc2nc(=O)cc(N)n2-c2ccc(F)cc2)n1 | 1.41% |
| Cc1ccc(OCC(=O)Oc2ccccc2[N+](=O)[O-])cc1 | 0.472% |
| CCOc1cc2ccccc2cc1C(=O)Nc1ccccn1 | 3.29% |
| O=C(Nc1cc2c3c(c1)CC(=O)N3CCC2)c1ccccc1F | 0.312% |
| CCOC(=O)c1c(C)oc2ccc(OCC(=O)N(CC)CC)cc12 | -3.75% |
| COc1ccc(C2CC(c3cccs3)=NN2c2nc(C)c(C(C)=O)s2)cc1OC (centres undefined) | 89.5% (active) |
